Assays:
Test in all cases: DAPPL (digital affinity profiling via proximity ligation, sequencing); 10 mM Tris-HCl pH 7.5, 50 mM NaCl, 1 mM DTT, 4% glycerol, room temperature, 30 min; GST-TFs on glutathione beads, 16-mer random dsDNA library, 0.1% formaldehyde crosslink after washing; high values mean tight binding
FEV = molecular target: T1, FEV (Homo sapiens, UniProt Q99581 1-238); settings: protein: recombinant; tags: N-terminal GST; dsDNA, one strand shown
T1 sequence: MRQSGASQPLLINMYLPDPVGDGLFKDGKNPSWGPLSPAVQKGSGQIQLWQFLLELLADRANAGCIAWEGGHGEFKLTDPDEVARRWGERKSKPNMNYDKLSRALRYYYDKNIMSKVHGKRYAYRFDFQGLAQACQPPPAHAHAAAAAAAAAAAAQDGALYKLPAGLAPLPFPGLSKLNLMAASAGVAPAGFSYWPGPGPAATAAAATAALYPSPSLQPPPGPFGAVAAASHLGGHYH
Outline: (§1)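 Sequencing on an Illumina NextSeq500 followed washing, crosslinking with 0.1% formaldehyde, proximity ligation (BsaI/T4 ligase, 1 h, 37 °C) and PCR amplification of pools that had been incubated for 30 min at room temperature with 200 nmole of a random double-stranded 16-mer DNA library in Tris/NaCl/DTT/glycerol buffer. Each pool held DNA-barcoded human transcription factors, expressed in yeast as GST fusions and captured on glutathione beads, plus a tag-only sample. Binding signal is a hexamer's read frequency for a factor divided by its frequency in the tag-only sample.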

ETV5 = ETV5 (Homo sapiens, UniProt P41161 1-510); settings: protein: recombinant; tags: N-terminal GST; dsDNA, one strand shown
Sequence of ETV5 (P41161 whole entry): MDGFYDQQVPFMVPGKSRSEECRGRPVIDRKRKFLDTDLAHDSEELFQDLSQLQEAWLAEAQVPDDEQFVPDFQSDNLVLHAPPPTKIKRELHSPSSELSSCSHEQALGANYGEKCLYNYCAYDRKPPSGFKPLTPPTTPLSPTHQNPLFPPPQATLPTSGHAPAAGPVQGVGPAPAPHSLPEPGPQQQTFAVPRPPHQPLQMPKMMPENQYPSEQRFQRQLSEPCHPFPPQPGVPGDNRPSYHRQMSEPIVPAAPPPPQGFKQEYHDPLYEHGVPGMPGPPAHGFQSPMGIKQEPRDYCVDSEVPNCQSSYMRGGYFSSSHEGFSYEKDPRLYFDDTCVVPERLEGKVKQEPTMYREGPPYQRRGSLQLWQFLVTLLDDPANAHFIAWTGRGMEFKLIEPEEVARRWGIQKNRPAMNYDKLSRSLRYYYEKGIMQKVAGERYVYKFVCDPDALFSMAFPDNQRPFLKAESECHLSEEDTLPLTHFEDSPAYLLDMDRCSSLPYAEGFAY
Outline: as §1

HSF1 = HSF1 (Homo sapiens, UniProt Q00613 1-529); settings: protein: recombinant; tags: N-terminal GST; chain copies: 3; dsDNA, one strand shown
Sequence of HSF1 (Q00613 whole entry): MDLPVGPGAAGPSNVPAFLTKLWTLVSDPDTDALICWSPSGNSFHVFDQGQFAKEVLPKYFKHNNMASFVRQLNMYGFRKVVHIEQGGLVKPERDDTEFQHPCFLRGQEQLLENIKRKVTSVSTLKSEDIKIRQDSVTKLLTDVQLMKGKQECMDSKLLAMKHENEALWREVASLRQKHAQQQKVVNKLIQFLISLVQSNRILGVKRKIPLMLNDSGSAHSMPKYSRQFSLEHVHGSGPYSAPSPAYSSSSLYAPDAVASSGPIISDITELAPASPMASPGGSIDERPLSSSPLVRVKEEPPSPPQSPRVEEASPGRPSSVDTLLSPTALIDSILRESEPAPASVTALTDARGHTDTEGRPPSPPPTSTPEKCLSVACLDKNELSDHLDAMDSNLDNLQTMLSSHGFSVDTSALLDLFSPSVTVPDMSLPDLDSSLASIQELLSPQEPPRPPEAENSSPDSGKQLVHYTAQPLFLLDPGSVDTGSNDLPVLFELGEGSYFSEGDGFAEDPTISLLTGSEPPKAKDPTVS
Outline: as §1

SPIC = molecular target: T2, SPIC (Homo sapiens, UniProt Q8N5J4 1-248); settings: protein: recombinant; tags: N-terminal GST; dsDNA, one strand shown
T2 sequence: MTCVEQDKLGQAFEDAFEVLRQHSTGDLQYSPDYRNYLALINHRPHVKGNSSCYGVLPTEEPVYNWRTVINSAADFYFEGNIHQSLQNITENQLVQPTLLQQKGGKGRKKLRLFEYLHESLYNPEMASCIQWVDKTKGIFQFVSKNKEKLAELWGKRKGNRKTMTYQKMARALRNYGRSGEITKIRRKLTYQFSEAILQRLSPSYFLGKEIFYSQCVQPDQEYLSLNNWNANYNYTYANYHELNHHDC
Outline: as §1

ELF4 = ELF4 (Homo sapiens, UniProt Q99607 1-663); settings: protein: recombinant; tags: N-terminal GST; dsDNA, one strand shown
Sequence of ELF4 (Q99607 whole entry): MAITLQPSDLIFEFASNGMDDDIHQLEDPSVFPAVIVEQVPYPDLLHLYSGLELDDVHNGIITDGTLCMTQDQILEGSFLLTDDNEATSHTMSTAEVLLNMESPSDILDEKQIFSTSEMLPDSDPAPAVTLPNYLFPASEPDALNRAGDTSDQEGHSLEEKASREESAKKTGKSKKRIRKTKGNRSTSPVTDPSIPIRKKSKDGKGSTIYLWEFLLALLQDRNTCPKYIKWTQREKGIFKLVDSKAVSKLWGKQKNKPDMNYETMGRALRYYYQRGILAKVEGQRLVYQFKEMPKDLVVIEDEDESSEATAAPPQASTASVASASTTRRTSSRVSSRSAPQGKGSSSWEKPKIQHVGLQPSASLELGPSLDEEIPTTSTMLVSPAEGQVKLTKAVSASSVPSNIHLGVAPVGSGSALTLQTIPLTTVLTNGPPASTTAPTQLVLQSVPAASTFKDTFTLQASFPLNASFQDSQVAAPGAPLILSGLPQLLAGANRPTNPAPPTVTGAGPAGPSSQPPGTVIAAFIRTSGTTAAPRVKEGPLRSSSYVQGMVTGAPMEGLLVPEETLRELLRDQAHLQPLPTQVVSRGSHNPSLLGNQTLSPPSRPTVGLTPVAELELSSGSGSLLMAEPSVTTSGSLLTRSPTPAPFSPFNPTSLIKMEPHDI
Outline: as §1

ELK4 = molecular target: T3, ELK4 (Homo sapiens, UniProt P28324-2 1-405); settings: protein: recombinant; tags: N-terminal GST; dsDNA, one strand shown
T3 sequence: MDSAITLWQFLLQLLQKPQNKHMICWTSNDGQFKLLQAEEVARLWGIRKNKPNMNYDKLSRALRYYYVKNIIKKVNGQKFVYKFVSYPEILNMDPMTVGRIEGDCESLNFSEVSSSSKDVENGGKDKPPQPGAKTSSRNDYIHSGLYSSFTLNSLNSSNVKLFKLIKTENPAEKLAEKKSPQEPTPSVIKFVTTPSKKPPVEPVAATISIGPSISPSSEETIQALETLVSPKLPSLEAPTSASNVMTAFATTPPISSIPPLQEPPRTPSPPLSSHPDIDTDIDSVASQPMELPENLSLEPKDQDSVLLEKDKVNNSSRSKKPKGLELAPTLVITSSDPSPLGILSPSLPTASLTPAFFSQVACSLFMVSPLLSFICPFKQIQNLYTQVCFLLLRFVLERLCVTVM
Outline: as §1

ETV2 = molecular target: T4, ETV2 (Homo sapiens, UniProt O00321 1-342); settings: protein: recombinant; tags: N-terminal GST; dsDNA, one strand shown
T4 sequence: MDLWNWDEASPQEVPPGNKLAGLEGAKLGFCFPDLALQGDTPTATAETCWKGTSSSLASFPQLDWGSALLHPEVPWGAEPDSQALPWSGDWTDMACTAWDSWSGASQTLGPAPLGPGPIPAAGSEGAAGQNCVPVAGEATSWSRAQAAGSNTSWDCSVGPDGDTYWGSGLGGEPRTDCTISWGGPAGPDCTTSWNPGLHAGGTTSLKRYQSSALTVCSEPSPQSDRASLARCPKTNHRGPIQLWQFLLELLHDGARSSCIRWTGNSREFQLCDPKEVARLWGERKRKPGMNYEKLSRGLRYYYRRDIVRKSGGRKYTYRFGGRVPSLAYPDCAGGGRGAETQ
Outline: as §1

ELF3 = molecular target: T5, ELF3 (Homo sapiens, UniProt P78545 1-371); settings: protein: recombinant; tags: N-terminal GST; dsDNA, one strand shown
T5 sequence: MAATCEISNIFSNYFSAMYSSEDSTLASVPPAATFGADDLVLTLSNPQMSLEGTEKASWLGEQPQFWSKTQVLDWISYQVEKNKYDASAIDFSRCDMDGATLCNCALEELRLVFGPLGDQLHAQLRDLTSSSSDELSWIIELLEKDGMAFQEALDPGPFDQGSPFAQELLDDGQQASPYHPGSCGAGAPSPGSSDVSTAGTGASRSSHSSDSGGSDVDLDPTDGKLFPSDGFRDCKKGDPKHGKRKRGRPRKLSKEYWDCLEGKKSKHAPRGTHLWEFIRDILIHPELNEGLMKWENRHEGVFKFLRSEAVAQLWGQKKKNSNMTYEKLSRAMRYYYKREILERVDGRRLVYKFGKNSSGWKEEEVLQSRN
Outline: as §1

CRX = CRX (Homo sapiens, UniProt O43186 1-299); settings: protein: recombinant; tags: N-terminal GST; dsDNA, one strand shown
Sequence of CRX (O43186 whole entry): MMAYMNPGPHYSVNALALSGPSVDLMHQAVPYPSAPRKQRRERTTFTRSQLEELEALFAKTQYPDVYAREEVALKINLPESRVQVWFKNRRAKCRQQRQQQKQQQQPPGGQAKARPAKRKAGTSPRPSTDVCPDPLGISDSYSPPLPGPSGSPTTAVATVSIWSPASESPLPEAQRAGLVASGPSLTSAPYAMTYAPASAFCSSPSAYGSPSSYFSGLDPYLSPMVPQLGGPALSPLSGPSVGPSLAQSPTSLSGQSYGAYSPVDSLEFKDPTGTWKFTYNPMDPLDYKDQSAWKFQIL
Outline: as §1

ETV1 = ETV1 (Homo sapiens, UniProt P50549 1-477); settings: protein: recombinant; tags: N-terminal GST; dsDNA, one strand shown
Sequence of ETV1 (P50549 whole entry): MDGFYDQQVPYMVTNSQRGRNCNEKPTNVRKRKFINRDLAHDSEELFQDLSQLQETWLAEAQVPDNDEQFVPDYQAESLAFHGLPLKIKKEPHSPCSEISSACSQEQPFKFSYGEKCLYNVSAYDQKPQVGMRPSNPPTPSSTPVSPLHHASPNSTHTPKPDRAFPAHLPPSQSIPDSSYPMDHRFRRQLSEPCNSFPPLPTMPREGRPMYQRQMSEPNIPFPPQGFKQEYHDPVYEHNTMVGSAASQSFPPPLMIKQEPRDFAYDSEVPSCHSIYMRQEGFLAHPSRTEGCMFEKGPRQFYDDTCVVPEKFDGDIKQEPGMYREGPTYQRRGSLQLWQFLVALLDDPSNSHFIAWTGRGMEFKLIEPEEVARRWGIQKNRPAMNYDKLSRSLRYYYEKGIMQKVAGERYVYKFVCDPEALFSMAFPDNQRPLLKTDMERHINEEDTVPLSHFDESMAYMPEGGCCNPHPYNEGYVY
Outline: as §1

ERF = molecular target: T6, ERF (Homo sapiens, UniProt P50548 1-548); settings: protein: recombinant; tags: N-terminal GST; dsDNA, one strand shown
T6 sequence: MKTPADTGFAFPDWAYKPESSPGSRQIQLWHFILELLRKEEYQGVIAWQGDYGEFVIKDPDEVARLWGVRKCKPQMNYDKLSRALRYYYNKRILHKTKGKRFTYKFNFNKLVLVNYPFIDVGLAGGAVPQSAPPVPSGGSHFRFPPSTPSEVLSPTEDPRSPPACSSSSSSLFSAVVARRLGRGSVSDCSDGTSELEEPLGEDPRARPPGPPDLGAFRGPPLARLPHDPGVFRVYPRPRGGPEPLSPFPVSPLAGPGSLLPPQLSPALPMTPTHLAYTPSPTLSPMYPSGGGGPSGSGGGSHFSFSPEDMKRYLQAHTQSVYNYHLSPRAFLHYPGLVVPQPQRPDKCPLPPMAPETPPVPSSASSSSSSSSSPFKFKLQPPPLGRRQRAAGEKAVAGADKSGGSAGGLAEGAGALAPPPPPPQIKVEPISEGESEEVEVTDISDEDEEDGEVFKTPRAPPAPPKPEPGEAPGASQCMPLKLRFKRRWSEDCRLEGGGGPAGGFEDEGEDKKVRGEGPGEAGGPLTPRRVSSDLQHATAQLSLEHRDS
Outline: as §1

ETV3L = molecular target: T7, ETV3L (Homo sapiens, UniProt Q6ZN32 1-361); settings: protein: recombinant; tags: N-terminal GST; dsDNA, one strand shown
T7 sequence: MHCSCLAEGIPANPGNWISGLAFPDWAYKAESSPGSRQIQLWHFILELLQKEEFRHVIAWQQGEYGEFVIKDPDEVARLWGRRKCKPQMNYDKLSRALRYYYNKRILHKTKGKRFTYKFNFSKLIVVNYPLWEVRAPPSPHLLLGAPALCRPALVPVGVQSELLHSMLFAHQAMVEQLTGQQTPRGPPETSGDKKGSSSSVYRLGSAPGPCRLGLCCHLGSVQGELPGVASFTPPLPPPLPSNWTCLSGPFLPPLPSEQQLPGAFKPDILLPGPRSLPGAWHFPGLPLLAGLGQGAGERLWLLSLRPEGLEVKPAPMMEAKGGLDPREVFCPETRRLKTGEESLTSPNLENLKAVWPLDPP
Outline: as §1

ETS2 = molecular target: T8, ETS2 (Homo sapiens, UniProt P15036 1-469); settings: protein: recombinant; tags: N-terminal GST; dsDNA, one strand shown
T8 sequence: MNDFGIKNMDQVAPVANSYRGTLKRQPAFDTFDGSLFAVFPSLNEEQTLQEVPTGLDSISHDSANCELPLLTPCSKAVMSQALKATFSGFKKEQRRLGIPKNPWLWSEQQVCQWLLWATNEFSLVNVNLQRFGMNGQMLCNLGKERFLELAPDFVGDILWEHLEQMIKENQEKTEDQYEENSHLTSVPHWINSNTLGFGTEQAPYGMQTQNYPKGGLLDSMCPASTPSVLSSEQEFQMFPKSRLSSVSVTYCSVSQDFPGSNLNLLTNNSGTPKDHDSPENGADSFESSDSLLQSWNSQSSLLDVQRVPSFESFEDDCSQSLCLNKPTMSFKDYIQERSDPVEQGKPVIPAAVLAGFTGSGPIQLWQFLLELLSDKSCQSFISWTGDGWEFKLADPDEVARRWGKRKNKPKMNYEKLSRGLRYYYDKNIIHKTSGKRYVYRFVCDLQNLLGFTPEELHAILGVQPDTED
Outline: as §1

SPDEF = molecular target: T9, SPDEF (Homo sapiens, UniProt O95238 1-335); settings: protein: recombinant; tags: N-terminal GST; dsDNA, one strand shown
T9 sequence: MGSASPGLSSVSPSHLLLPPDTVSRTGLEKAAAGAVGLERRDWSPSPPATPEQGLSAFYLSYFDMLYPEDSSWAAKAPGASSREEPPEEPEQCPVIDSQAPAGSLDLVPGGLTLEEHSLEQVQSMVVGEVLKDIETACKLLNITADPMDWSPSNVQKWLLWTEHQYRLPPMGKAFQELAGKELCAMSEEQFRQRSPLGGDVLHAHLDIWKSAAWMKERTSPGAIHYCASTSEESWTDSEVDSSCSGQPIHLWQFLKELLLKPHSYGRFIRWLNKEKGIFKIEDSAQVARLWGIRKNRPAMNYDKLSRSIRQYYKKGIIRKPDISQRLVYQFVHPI
Outline: as §1

ETV7 = molecular target: T10, ETV7 (Homo sapiens, UniProt Q9Y603 1-341); settings: protein: recombinant; tags: N-terminal GST; dsDNA, one strand shown
T10 sequence: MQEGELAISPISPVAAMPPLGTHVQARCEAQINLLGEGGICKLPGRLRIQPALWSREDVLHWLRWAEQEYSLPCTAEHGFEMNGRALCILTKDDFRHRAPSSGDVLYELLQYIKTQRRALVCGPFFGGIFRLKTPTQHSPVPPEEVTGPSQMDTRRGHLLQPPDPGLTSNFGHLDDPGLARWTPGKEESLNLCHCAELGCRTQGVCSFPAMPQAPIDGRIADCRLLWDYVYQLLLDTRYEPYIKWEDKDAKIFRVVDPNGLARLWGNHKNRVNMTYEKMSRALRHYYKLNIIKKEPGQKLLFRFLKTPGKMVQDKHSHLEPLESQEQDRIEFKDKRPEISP
Outline: as §1

ELF5 = molecular target: T11, ELF5 (Homo sapiens, UniProt Q9UKW6-2 1-255); settings: protein: recombinant; tags: N-terminal GST; dsDNA, one strand shown
T11 sequence: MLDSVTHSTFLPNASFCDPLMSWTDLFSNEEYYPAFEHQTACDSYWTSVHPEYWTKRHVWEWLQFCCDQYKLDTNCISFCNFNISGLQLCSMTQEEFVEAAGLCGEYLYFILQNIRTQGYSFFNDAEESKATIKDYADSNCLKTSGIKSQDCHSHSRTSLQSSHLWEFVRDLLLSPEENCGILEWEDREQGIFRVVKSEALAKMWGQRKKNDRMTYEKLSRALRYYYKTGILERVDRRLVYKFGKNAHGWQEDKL
Outline: as §1

ETV3 = molecular target: T12, ETV3 (Homo sapiens, UniProt P41162-2 1-143); settings: protein: recombinant; tags: N-terminal GST; dsDNA, one strand shown
T12 sequence: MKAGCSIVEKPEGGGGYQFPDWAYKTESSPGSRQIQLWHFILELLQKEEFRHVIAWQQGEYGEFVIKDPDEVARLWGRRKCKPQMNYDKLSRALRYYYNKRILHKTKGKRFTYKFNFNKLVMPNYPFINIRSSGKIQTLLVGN
Outline: as §1

ETV6 = ETV6 (Homo sapiens, UniProt P41212 1-452); settings: protein: recombinant; tags: N-terminal GST; dsDNA, one strand shown
Sequence of ETV6 (P41212 whole entry): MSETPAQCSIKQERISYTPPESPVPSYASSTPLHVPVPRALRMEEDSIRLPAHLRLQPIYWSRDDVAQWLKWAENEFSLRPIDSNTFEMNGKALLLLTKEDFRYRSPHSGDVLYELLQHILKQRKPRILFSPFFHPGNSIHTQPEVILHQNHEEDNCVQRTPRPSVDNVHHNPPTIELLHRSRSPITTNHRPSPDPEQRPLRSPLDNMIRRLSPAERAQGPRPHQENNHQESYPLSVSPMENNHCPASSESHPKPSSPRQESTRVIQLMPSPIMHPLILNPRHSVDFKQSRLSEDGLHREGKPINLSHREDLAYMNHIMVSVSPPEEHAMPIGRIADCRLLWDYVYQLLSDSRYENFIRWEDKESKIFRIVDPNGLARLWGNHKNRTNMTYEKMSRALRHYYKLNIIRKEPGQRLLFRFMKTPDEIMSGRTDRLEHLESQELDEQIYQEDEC
Outline: as §1

## CGATTT
FEV
  binding signal: 1.22 fold enrichment (6-mer frequency, TF over GST control)
ETV5
  binding signal: 1.23 fold enrichment (6-mer frequency, TF over GST control)
HSF1
  binding signal: 1.38 fold enrichment (6-mer frequency, TF over GST control)
SPIC
  binding signal: 1.22 fold enrichment (6-mer frequency, TF over GST control)
ELF4
  binding signal: 1.19 fold enrichment (6-mer frequency, TF over GST control)
ELK4
  binding signal: 1.14 fold enrichment (6-mer frequency, TF over GST control)
ETV2
  binding signal: 1.13 fold enrichment (6-mer frequency, TF over GST control)
ELF3
  binding signal: 1.23 fold enrichment (6-mer frequency, TF over GST control)
CRX
  binding signal: 1.58 fold enrichment (6-mer frequency, TF over GST control)
ETV1
  binding signal: 1.17 fold enrichment (6-mer frequency, TF over GST control)
ERF
  binding signal: 1.09 fold enrichment (6-mer frequency, TF over GST control)
ETV3L
  binding signal: 1.17 fold enrichment (6-mer frequency, TF over GST control)
ETS2
  binding signal: 1.26 fold enrichment (6-mer frequency, TF over GST control)
SPDEF
  binding signal: 1.07 fold enrichment (6-mer frequency, TF over GST control)
ETV7
  binding signal: 1.13 fold enrichment (6-mer frequency, TF over GST control)
ELF5
  binding signal: 1.13 fold enrichment (6-mer frequency, TF over GST control)
ETV3
  binding signal: 1.18 fold enrichment (6-mer frequency, TF over GST control)
ETV6
  binding signal: 1.22 fold enrichment (6-mer frequency, TF over GST control)

From article PMC7862700, “An all-to-all approach to the identification of sequence-specific readers for epigenetic DNA modifications on cytosine”
